# Measurements published in PubChem BioAssay AID720576 (National Center for Advancing Translational Sciences (NCATS), 2013).
# Some of the results follow. Results filed as inconclusive are left out. The source made the active and inactive calls. Calls come from the whole dose curve; as a rule, active = well fitted inhibition curve with a large enough effect; inconclusive = small, poorly fitted or top-dose-only effect; inactive = no such curve, though single readings can be large or run the other way.
# Test: qHTS Assay for Inhibitors of Hepatitis C Virus (HCV): Cytotoxicity Counterscreen for Cherry-picked Compounds
# Settings: HCV host cell line cytotoxicity counterscreen; series mostly up to 41.8 µM; activity change, negative = cytotoxicity: at the top concentration
# Text: Hepatitis C virus (HCV) infects about 200 million people in the world. Many infected people progress to chronic liver disease including cirrhosis with a risk of developing liver cancer. To date, there is no effective vaccine for hepatitis C. Current therapy based on interferon is only effective in about half of the patients and is associated with significant adverse effects. The fraction of people with HCV who can complete a successful treatment is estimated to be no more than 10 percent. Recent development of direct-acting antivirals against HCV, such as protease and polymerase inhibitors, is promising but still requires combination with peginterferon and ribavirin for maximal efficacy. In addition, these agents are associated with high rate of resistance and many have significant side effects. Due to the lack of a culture system for infectious HCV, the search for new HCV drugs has been greatly hampered. […] High-throughput screening (HTS) with an infectious HCV system would cover the complete spectrum of potentially druggable targets in all stages of HCV lifecycle, and would have more biological relevance than other cell-based assays. Moreover, targeting several key processes in the viral life cycle may not only increase antiviral efficacy; more importantly, it may also reduce the capacity of the virus to develop resistance to the compound.
# The goal of this project is to identify novel HCV inhibitors as new therapies for hepatitis C, using a highly sensitive and specific assay platform based on a HCV infectious cell culture system established in the laboratory and adapted for high-throughput HCV drug screen. The primary assay was used to screen the MLPCN compound library and potential inhibitors were cherry picked for confirmation and further characterization. To evaluate the cytotoxic effect of the selected compounds, a secondary cell based counterscreen using the Promega CellTiter Glo reagent and Huh cell line was developed. The data herein is the result of the Cytotoxicity counterscreen against the cherry picked compounds. No significant activity is the desired outcome for this assay.
# NIH Chemical Genomics Center [NCGC]
# NIH Molecular Libraries Probe Centers Network [MLPCN]
# Assay Submitter (PI): Jake Liang, NIDDK
# Cells were plated in a 1536-wel tissue culture grade plates at a final concentration of 1,000 cells/well (3 uL volume). The assay plate was culture for 4 h. Then 23 nL of compounds from the library collection was added to each well and incubated for 44 h at 37C, 5% CO2. A volume of 4.5 uL CellTiterGlo reagent was to each well and the plates were incubated at room temperature for 15 min. The luminescence signal was read for 15 sec using the PerkinElmer ViewLux plate reader.
# % is set by controls: 0 for no effect and ±100 for the full control effect.
# 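Note: 44 h compound exposure; nearly all actives have a fitted effect of over 55% in size.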
Compound,Potency,"activity change, negative = cytotoxicity"
Cc1ccc(C)c(N2CCN(C(=O)CCCCCn3c(=S)[nH]c4ccc(N5CCOCC5)cc4c3=O)CC2)c1,9.95 µM (active),
COCCCn1c(SCc2cccc(OC)c2)nc2cc(OC)c(OC)cc2c1=N,,-6.07% (inactive)
COc1ccc(NC(=O)c2sc(N3CCOCC3)nc2-c2ccccc2)c(OC)c1,,13.7% (inactive)
O=S(=O)([N-]c1nc2ccccc2nc1-[n+]1ccc(Cc2ccccc2)cc1)c1ccc(Br)s1,,-37.7% (inactive)
CCCOc1ccc(C(=O)C(CCC(CNCC)C(=O)c2ccc(OCCC)cc2)CNCC)cc1 (stereo not drawn),7.91 µM (active),
N#C/C(=C1\CCCN1)c1nc(-c2ccccc2)cs1,,27.9% (inactive)
CN(C)c1nc(N)nc(CSc2nnnn2-c2cccc3ccccc23)n1,6.28 µM (active),
CC(C)(C)c1ccc(Oc2ccc(N)cc2)cc1,,-51.7% (inactive)
CCCc1nc2ccccc2c(C(=O)OCc2nnc(-c3cc(OC)c(OC)c(OC)c3)o2)c1CC,,-38.9% (inactive)
COc1ccc(C(C(=O)NC2CCCCC2)N(C(=O)CCl)c2ccccc2Cl)cc1 (stereo not drawn),2.5 µM (active),
Cc1cc(-c2cccs2)nc(-n2cccc2)n1,,-10.5% (inactive)
Cc1c(-c2cccc(Cl)c2)nc2ccccc2c1C(=O)OCC(=O)N(C)C1CCS(=O)(=O)C1 (stereo not drawn),,8.7% (inactive)
COc1ccc(OCCNC(=O)c2cc(C3CC3)nc3c2cnn3C(C)C)cc1,,40.8% (inactive)
